In all, about 18,000 sequences were measured (“log2 normalized intensity”: median about 0.39, highest 2% from about 6.6 on). The sample holds the highest values, similar sequences and a random draw of the others, so the mix is not that of the screen.
The sequences below were run against T1, HNF4alpha2 (COS-7 nuclear extract) (Homo sapiens, UniProt P41235 1-474) (assay: protein-binding microarray; COS-7 nuclear extract on double-stranded Agilent 4x180k PBM; binding buffer, salt, pH and temperature not given in the material; high values mean tight binding). Details: chain copies: 2; label: 3' end of strand 1 on the slide; dsDNA, one strand shown.
T1 sequence: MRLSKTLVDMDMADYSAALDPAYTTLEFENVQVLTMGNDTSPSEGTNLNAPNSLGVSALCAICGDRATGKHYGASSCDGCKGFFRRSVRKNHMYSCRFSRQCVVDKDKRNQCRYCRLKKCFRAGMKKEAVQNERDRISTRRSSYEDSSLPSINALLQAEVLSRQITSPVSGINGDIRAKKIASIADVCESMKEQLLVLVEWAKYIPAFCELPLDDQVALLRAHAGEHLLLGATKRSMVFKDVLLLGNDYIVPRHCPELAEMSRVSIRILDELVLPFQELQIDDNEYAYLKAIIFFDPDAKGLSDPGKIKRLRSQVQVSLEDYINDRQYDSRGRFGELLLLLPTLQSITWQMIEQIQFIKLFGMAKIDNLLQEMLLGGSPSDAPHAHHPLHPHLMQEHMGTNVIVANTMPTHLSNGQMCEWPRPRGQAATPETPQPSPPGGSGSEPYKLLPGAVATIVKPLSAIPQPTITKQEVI
In short: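 A custom Agilent SurePrint G3 4x180k array, spotted in quadruplicate with ~44,000 test sequences as ~60-nt oligonucleotides made double-stranded, was incubated with nuclear extracts. The extracts came from COS-7 cells transiently transfected by CaPO4 with a human HNF4α isoform expression vector. Bound HNF4α was imaged on an Agilent G2565CA scanner at 2-µm resolution, and the binding signal was taken as Agilent software's background-corrected, normalized gProcessedSignal.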

Sequence | binding signal [log2 normalized intensity]
GTGACCTTTGCTCCAGTTCCCAATAAGTTGGCCTAGGGAGATTAGAGTATCGGTCGA | 4.19
TTCTTTTTTTTTTTTTTTTTTTTTTGAGATGCCTAGGGAGATTAGAGTATCGGTCGA | 3
ACTGCTCCAGTGGACATTGGCCCTTTGACCGCCTAGGGAGATTAGAGTATCGGTCGA | 5.99
GTGATGACCCCATACTTCAGCAATTTCTTAGCCTAGGGAGATTAGAGTATCGGTCGA | 1.12
GTCCGGCAGAGCTATGGAATTTTGGCCTTTGCCTAGGGAGATTAGAGTATCGGTCGA | 3.22
ATGGACTTTGAAGGAGATTCCTGTGTCAGCGCCTAGGGAGATTAGAGTATCGGTCGA | 0.984
GTGGACTTTGCCTGCCCATCCCGTGGACTCGCCTAGGGAGATTAGAGTATCGGTCGA | 3.88
CTCACATGAGCTAGAGCTCGTGTCATCTCTGCCTAGGGAGATTAGAGTATCGGTCGA | -0.899
AAGAAGGTTTACTCAAGCAAAAAGTTTGGAGCCTAGGGAGATTAGAGTATCGGTCGA | 0.467
AAGGCTAGTCTTCTTTGGGGCTTAGATAGCGCCTAGGGAGATTAGAGTATCGGTCGA | 0.431
CTTGGCTGTGCTGCCCTTTGCCCTTTGGGAGCCTAGGGAGATTAGAGTATCGGTCGA | 7.11
AAAGAGCCATGGACTGCTGACCTTTGAACCGCCTAGGGAGATTAGAGTATCGGTCGA | 9.3
CTTGGACTTTAACCTTTAGATTACTAGGAAGCCTAGGGAGATTAGAGTATCGGTCGA | 6.18
GGTGAGATAAGAAGACTCCAGGGGACTGCCGCCTAGGGAGATTAGAGTATCGGTCGA | -0.872
GAAAATATTTCTCTGAACTTTGACCTATAGGCCTAGGGAGATTAGAGTATCGGTCGA | 8.62
CACTGGGCTGATGACCTTTGACTGAGATGGGCCTAGGGAGATTAGAGTATCGGTCGA | 5.32
GAATGACTTTGGGGAAATGACCTTTGTCCAGCCTAGGGAGATTAGAGTATCGGTCGA | 8.8
GTCTGTTGACCTTTGGCCAAGGGCAGTGTTGCCTAGGGAGATTAGAGTATCGGTCGA | 6.71
CCTTGACACATCTGATTAGAGGCTCAGGTAGCCTAGGGAGATTAGAGTATCGGTCGA | -0.794
CTATCATTATCTCTCACTGCAGAAACTCTGGCCTAGGGAGATTAGAGTATCGGTCGA | 1.35
TGCATGCAAAAAGGCTGACCTTTGACTCTCGCCTAGGGAGATTAGAGTATCGGTCGA | 7.57
GGTCAGCAATGTGGACTTTGTCCTGTGGGCGCCTAGGGAGATTAGAGTATCGGTCGA | 7.77

Sequence | binding signal [log2 normalized intensity]
GCTTTTGGAAGGACTTCGAATGGTATGCTAGCCTAGGGAGATTAGAGTATCGGTCGA | 0.461
TTTGGAATTGTGTCACTCCCCAGGAATGTGGCCTAGGGAGATTAGAGTATCGGTCGA | 1.89
CACTTCTGAAAAAAATATTGAACAAAGATTGCCTAGGGAGATTAGAGTATCGGTCGA | -0.491
CCTTTGCACCAGAGATAATATGCTTACTTAGCCTAGGGAGATTAGAGTATCGGTCGA | 0.0286
AAGAAAAGCCTTGTGGCAGTGAGAACAGGTGCCTAGGGAGATTAGAGTATCGGTCGA | 0.143
GCCAATTCAGCAAACAAAGGCACTTCTCTCGCCTAGGGAGATTAGAGTATCGGTCGA | -0.96
TGATCCAGGGCAAAGGTCATAATTTGATCCGCCTAGGGAGATTAGAGTATCGGTCGA | 6.34
CCCAAGATGGATTGGGTCCACACATTCCTAGCCTAGGGAGATTAGAGTATCGGTCGA | -0.811
CTTTGGCCAAGGGCAGTGTTTGCCCAGCTTGCCTAGGGAGATTAGAGTATCGGTCGA | 0.106
GAGTAGGTTCTCAGCTGACATTGGTGGAATGCCTAGGGAGATTAGAGTATCGGTCGA | 1.36
ACTTTGGACTTGGGACTTTCGAGTTAATGCGCCTAGGGAGATTAGAGTATCGGTCGA | 4.12
CCCTGCCTGACCTGCCCTTTGTCCCTCCTGGCCTAGGGAGATTAGAGTATCGGTCGA | 4.51
ATGGGATGACCTTTGAGCAATAGGAAATGGGCCTAGGGAGATTAGAGTATCGGTCGA | 4.18
CAAACAGACCTCCCCCAACTTACTTAGTGGGCCTAGGGAGATTAGAGTATCGGTCGA | 1.85
TGAGATAGGTACTATTATTAGAGTCCCTTTGCCTAGGGAGATTAGAGTATCGGTCGA | 1.01
ACAGCCTTTTGAGTTTCTACCATAGACCCTGCCTAGGGAGATTAGAGTATCGGTCGA | 1.05
ATTTGACCCTTGGCCAGGTGCAGTGGCTCAGCCTAGGGAGATTAGAGTATCGGTCGA | 2.99
TCCAGGCTTGTCCTTTTGACCACAGTTATCGCCTAGGGAGATTAGAGTATCGGTCGA | 2.33
TTTGCCAAAGCATAGCAAGAGTGACCTTTGGCCTAGGGAGATTAGAGTATCGGTCGA | 6.6
GAATTCTTGACTTTGGACTTTCAAAAGTTAGCCTAGGGAGATTAGAGTATCGGTCGA | 4.21
CCAGATGATCTTTACCCTGGAATGCTGTTAGCCTAGGGAGATTAGAGTATCGGTCGA | 1.33

Source: PMC10726135, “HNF4α isoforms regulate the circadian balance between carbohydrate and lipid metabolism in the liver”
